From PubChem BioAssay AID504834 (National Center for Advancing Translational Sciences (NCATS), 2011)
The campaign covered roughly 320,000 compounds. About 22,000 (6.9%) were called active. Entries that show only a call come without a potency. Another 27% or so got no clear call; they are omitted. Calls come from the whole dose curve; as a rule, active = well fitted inhibition curve with a large enough effect; inconclusive = small, poorly fitted or top-dose-only effect, or another doubt; inactive = no such curve, though single readings can be large or run the other way. The sample as a whole holds a higher share of actives than the screen did.

test: Primary qHTS for delayed death inhibitors of the malarial parasite plastid, 96 hour incubation; conditions: P. falciparum luciferase reporter growth; series mostly up to 28.7 µM
Source text: The goal of this screen is to discover new antimalarial compounds that act by inhibiting the development of the apicoplast in the malarial parasite Plasmodium falciparum. The biochemical processes that make this organelle essential for erythrocytic stage parasites are not well understood. However, antibiotics such as azithromycin and tetracycline, which target the apicoplast translational machinery, have a potent antimalarial effect.
We have developed a cell-based assay that measures parasite growth based on the expression of an integrated copy of a firefly luciferase reporter. To detect small molecules that cause this "delayed death" phenotype, erythrocytes infected with the luciferase-expressing parasites were incubated with compounds for either one or two generations, corresponding to 48 and 96 hours, respectively. Compounds that inhibit parasite growth in the second generation, but not the first, should be enriched in antimalarials that target the apicoplast. Growth inhibition is detected by a decrease in luciferase activity.
Assay Provider: David Fidock and Eric Ekland, Columbia University
Keywords: NIH Roadmap, MLPCN, MLI, MLSMR, qHTS, NCGC, qHTS, malaria, luciferase, viability
Four microliters of infected erythrocytes (2% hematocrit, 0.05% parasitemia final concentration) in culture medium were dispensed and the plates incubated for 96 hours at 37 C in 5% CO2. Two microliters of luciferase detection reagent was added and luminescence was detected by a ViewLux (PerkinElmer) reader.
Potency is the fitted concentration of half-maximal effect.

| Structure (SMILES) | Potency |
| --- | --- |
| COc1ccc(N(CC(=O)NC2CCCCC2)S(=O)(=O)c2c(C)[nH]c(=O)[nH]c2=O)cc1 | 5.86 µM (active) |
| CC1=NN(C(=O)CCCc2ccccc2)C(O)(C(F)(F)F)C1 (stereo unspecified) | inactive |
| COc1ccc(C(=O)NCC(=O)N/N=C/c2cccnc2)cc1 | inactive |
| O=C(NC(=O)c1ccccc1)Nc1ccccc1O | inactive |
| CCOc1ccc(S(=O)(=O)NCc2ccc3c(c2)OCO3)cc1C | inactive |
| COc1ccc(S(=O)(=O)N2CCOCC2)cc1NC(=O)Cc1coc2cc(C)ccc12 | inactive |
| CCN1C(=O)/C(=C\N2CCN(c3cccc(Cl)c3)CC2)SC1=S | inactive |
| CCc1ccc[n+](-c2nc([O-])sc2C=O)c1 | inactive |
| O=C(CCCN1C(=O)/C(=C\c2ccccc2)SC1=S)Nc1ccccc1O | inactive |
| Cc1ccc(OCCOCCOc2ccc(Br)cc2/C=N\NC(=O)c2ccncc2)cc1 | 5.22 µM (active) |
| Cc1cc(NC(=O)C(C)SCC(=O)Nc2ccccc2N2CCCCC2)no1 (stereo unspecified) | 9.28 µM (active) |
| O=P(O)(CN1CCCCCC1)C1Cc2ccccc2C1 | inactive |
| O=C(COc1ccc(S(=O)(=O)N2CCOCC2)cc1Cl)N1CCOCC1 | inactive |
| O=C(NCc1ccncc1)C1CCN(C(=O)c2cccc(Cl)c2)CC1 | inactive |
| COCCNC(=O)CCCn1c(=O)c2ccccc2n(Cc2cccc([N+](=O)[O-])c2)c1=O | inactive |
| COc1ccc(C(=O)OCC(=O)c2ccc(Cl)s2)c(OC)c1OC | inactive |
| CC(C)c1ccc(/C=C2\NC(=O)NC2=O)cc1 | inactive |
| CCOC(=O)c1ccc(NC(=O)CCn2c(=O)oc3ccccc32)cc1 | inactive |
| CSCC[C@H](NC(=O)N1CCn2c1nc1ccccc12)C(=O)NC1CCCCC1 | inactive |
| O=C1CC2(CC(c3ccc(Cl)cc3)=NO2)C(=O)N1c1ccccc1 (stereo unspecified) | inactive |
| CCOC(=O)c1nnn(-c2nc(OC)nc(N(C)C)n2)c1-c1ccccc1 | 2.33 µM (active) |
| CCOc1ccc2sc(NS(=O)(=O)c3ccc(N)cc3)nc2c1 | inactive |
| COCc1cc(C)n(CC(=O)NCC2CCCO2)c(=O)c1C#N (stereo unspecified) | inactive |
| COc1ccc(S(=O)(=O)N2CCN(C(=S)NCC3CCCO3)CC2)cc1OC (stereo unspecified) | inactive |
| CCN(CC)c1ccc(C(=O)N/N=C(\C)c2cccc(OC)c2)cc1 | inactive |
| Cc1ccc(N(C(=O)CNC(=O)c2ccco2)C(C(=O)NC2CCCC2)c2ccncc2)cc1 (stereo unspecified) | inactive |

| Structure (SMILES) | Potency |
| --- | --- |
| COc1ccc(C(=O)CCC(=O)Nc2cccnc2)c(OC)c1 | inactive |
| CC(OC(=O)Cc1ccc(F)cc1)C(=O)N1CCc2ccccc21 (stereo unspecified) | inactive |
| COc1cccc(NC(=O)NCCN2CCCCC2)c1 | inactive |
| O=C1CC(N2CCN(C(c3ccccc3)c3ccccc3)CC2)C(=O)N1 (stereo unspecified) | inactive |
| COP1(=O)C[C@@H](O)[C@@H](O)[C@@H](COCc2ccccc2)O1 (stereo partly specified) | inactive |
| O=C(NC1CCCC1)c1cc(-c2ccccc2)on1 | inactive |
| CC(C)(C)NC(=O)NC(=O)CN1CCC(Cc2ccccc2)CC1 | inactive |
| O=C(NN1C(=O)C2C3C=CC(O3)C2C1=O)c1ccncc1 (stereo unspecified) | inactive |
| CN(C)CCCNC(=S)N1CCC(c2nc3ccccc3[nH]2)CC1 | inactive |
| Cc1c(C(C)CCCO)oc(=O)c2c1Oc1c(C)c(C(C)C[C@@H](C)O)oc(=O)c1C2 (stereo partly specified) | inactive |
| CCN(C(=O)Cc1c(C(=O)O)n(CC)c2ccccc12)c1ccccc1C | inactive |
| Cc1ccc(S(=O)(=O)NC(=O)c2cccc(C)c2)cc1 | inactive |
| Cc1ccc(NC(=O)CN2CCc3ccccc3C2)cc1 | inactive |
| COc1ccc(CCNC(=O)CCc2ccccc2O)cc1OC | inactive |
| CCCCN(C1CCS(=O)(=O)C1)S(=O)(=O)c1ccc(C(C)C)cc1 (stereo unspecified) | inactive |
| Cc1cc(=O)oc2cc(OC(C)C(=O)NCCc3ccc(S(N)(=O)=O)cc3)ccc12 (stereo unspecified) | inactive |
| OCC1(CCc2ccccc2)CCN(Cc2ccc3nsnc3c2)CC1 | 11.7 µM (active) |
| COC(=O)c1ccc(S(=O)(=O)N2CCc3ccccc3C2)cc1 | inactive |
| OC1CCCN(c2ncnc3c2nnn3Cc2c(F)cccc2Cl)C1 (stereo unspecified) | inactive |
| CN(c1ccccc1)S(=O)(=O)c1ccc(Cl)c(C(=O)NCCc2c[nH]c3ccccc23)c1 | 9.28 µM (active) |
| Cc1ccc(S(=O)(=O)Oc2ccc(/C=N/NC(=O)c3ccncc3)cc2)cc1 | inactive |
| COCCNC(=O)c1ccc2c(c1)ncn2-c1ccc(C)c(Cl)c1 | inactive |
| COc1ccc(Cl)cc1-n1c(C)cc(C(=O)OCC(=O)N2CC(=O)Nc3ccccc32)c1C | 4.15 µM (active) |
| CCOC(=O)c1c(C)[nH]c(C(=O)NCc2ccccc2OC)c1C | inactive |
| O=C(O)c1ccc(/C=C2\SC(=S)N(NC(=O)c3ccc(Br)cc3)C2=O)cc1 | inactive |
| COc1ccccc1NC(=O)COC(=O)Cc1ccc(S(=O)(=O)N2CCCCC2)s1 | inactive |

| Structure (SMILES) | Potency |
| --- | --- |
| CC(=O)Nc1ccc(NC(=O)CSc2nnnn2C2CCCCC2)cc1 | inactive |
| CN(Cc1ccccc1)C(=O)C1CCCN(c2ncnc3c2nc2n3CCCCC2)C1 (stereo unspecified) | 14.7 µM (active) |
| CCCc1c(C(=O)O)cnn1-c1ccc(Cl)cc1 | inactive |
| Cc1sc(NC(=O)C2=COCCO2)c(C#N)c1C | inactive |
| COc1ccc(CNC(=O)CCC(=O)Nc2nnc(C(C)C)s2)cc1 | inactive |
| CN(CC(=O)Nc1ccc(Cl)cc1)C(=O)c1ccc(COc2ccccc2)cc1 | inactive |
| O=C(NCc1cccnc1)c1ccccc1NC(=O)c1c(F)cccc1F | inactive |
| CCCCn1c(N)c(N(CC(C)C)C(=O)c2cccc(S(=O)(=O)N3CCN(C(C)=O)CC3)c2)c(=O)[nH]c1=O | inactive |
| O=c1cc(-c2ccccc2)nc(N2CCCCC2)[nH]1 | inactive |
| CC(C)(c1ccccc1)c1ccc(OCCN)cc1 | inactive |
| O=C(NC1CCN(S(=O)(=O)c2ccc(F)cc2)CC1)c1ccccc1 | inactive |
| O=C(C1=C[C@H](c2coc3ccccc3c2=O)C[C@H](OCc2ccc(CO)cc2)O1)N1CCN(Cc2ccccc2)CC1 | 5.86 µM (active) |
| CC1CCN(c2nc3c(c(=O)[nH]c(=O)n3C)n2CCCc2ccccc2)CC1 | 10.4 µM (active) |
| CN(c1cccc(NC(=O)Nc2ccc(Cl)cc2)c1)S(C)(=O)=O | inactive |
| CCOc1ccc(S(=O)(=O)NCCC(=O)NCC2CCCO2)cc1 (stereo unspecified) | inactive |
| Cc1cccc(NC(=O)Nc2nnc(-c3ccccc3)o2)c1 | inactive |
| O=C(CCc1nc2ccccc2c(=O)[nH]1)OCC(=O)c1cccc(Cl)c1 | inactive |
| CN1CCN(C(=O)c2ccccc2NC(=O)COc2ccccc2Cl)CC1 | inactive |
| Cc1ccc2c(c1)N(CC(=O)N1CCOCC1)C(=O)CO2 | inactive |
| CN(C(=O)CC1C(=O)NCCN1Cc1ccc(F)cc1Cl)C1CCCCC1 (stereo unspecified) | inactive |
| C=C(C)c1cccc(C(C)(C)NC(=O)NCCN(CC)CC)c1 | 4.15 µM (active) |
| Cc1no[n+]([O-])c1COc1ccccc1/C=C1\NC(=S)NC1=O | 10.4 µM (active) |
| O=C(NCc1csc(-c2cccs2)n1)C1CC1 | inactive |
| CCOC(=O)CC1(NC(=O)c2cc(COc3cncc(Cl)c3)on2)CCCCC1 | inactive |
| O=C(c1ccco1)N1CCN(C(=O)C2CC(c3ccc(F)cc3)=NO2)CC1 (stereo unspecified) | 7.38 µM (active) |
| O=C(Nc1nnc(C2CC2)s1)c1ccccn1 | 10.4 µM (active) |

| Structure (SMILES) | Potency |
| --- | --- |
| Cc1ccc(NC(=O)CN(C)C(=O)c2ccc(Br)o2)cc1 | inactive |
| COc1ccc2c(c1)c(C(=O)N/N=C/c1cccs1)c(C)n2C | inactive |
| O=C(CSc1nnc(SCc2ccc(F)cc2)s1)Nc1ccc(C(=O)O)cc1 | inactive |
| CC1Cc2ccccc2N1S(=O)(=O)c1cccc(C(=O)NCC(c2ccco2)N2CCCC2)c1 (stereo unspecified) | 1.85 µM (active) |
| COc1cc(OC)cc(-c2c(-c3cccs3)c3cc(-c4ccc(OC)cc4F)ccc3n2C)c1 | 5.86 µM (active) |
| Cc1ccc(Cl)c(OCC(=O)N(C)CC(=O)Nc2ccc(N3CCOCC3)cc2)c1 | inactive |
| C=CCNC(=O)c1ccccc1SCc1c(C)noc1C | inactive |
| FC(F)(F)c1cccc(-c2nc(COc3ccc(Cl)cc3Cl)no2)c1 | inactive |
| COc1ccc(NC(=O)c2cnc(NS(=O)(=O)c3ccccc3)nc2)cc1 | inactive |
| COc1ccccc1CCNC(=O)C1CCN(C(=O)/C=C/c2ccccc2)CC1 | inactive |
| CCCOc1ccc(N/C=C/C(=O)C(C)(C)C)cc1 | inactive |
| O=c1oc2ccccc2c(CNc2ccccc2)c1[N+](=O)[O-] | inactive |
| COc1ccc(-n2c(-c3ccccc3)nc3ccccc3c2=O)cc1 | inactive |
| Cc1ccnc(NC(=O)CNC(=O)c2ccccc2)c1 | inactive |
| CCOC(=O)c1c(NC(=O)/C=C/c2ccco2)sc(C)c1C | 2.33 µM (active) |
| c1cc(-c2nn[nH]n2)ccc1CN1CCCCC1 | inactive |
| COc1cccc2c1OCC1COc3c(c(=O)n(C)c(=O)n3C)C21 (stereo unspecified) | inactive |
| CC(C)(C)c1ccc(NC(=O)COC(=O)CCc2nc3ccccc3c(=O)[nH]2)cc1 | inactive |
| COc1cccc(N(CC(=O)N2CCc3ccccc3C2)S(C)(=O)=O)c1 | inactive |
| O=C(COC(=O)c1ccccc1Cl)NC1CCCCCCC1 | inactive |
| O=C(CCC1CCCCC1)Nc1cc(C(F)(F)F)ccc1N1CCOCC1 | 13.1 µM (active) |
| C=CCn1c(=NC(=O)c2ccc(S(=O)(=O)N3CCCC3)cc2)sc2cc(NC(C)=O)ccc21 | 0.928 µM (active) |
| O=C(NCC1CCCO1)c1ccc(S(=O)(=O)Nc2ccc(F)cc2)cc1 (stereo unspecified) | inactive |
